From paper PMC5540273 (PLoS ONE, 2017)

Assays:
Conditions in all cases: concentration: 1 μM, replicates: in singlicate; n = 1
IKK-alpha = tested on: T1, IKK-alpha
T1 construct: gene CHUK

IKK-beta = tested on: T2, IKK-beta
T2 construct: gene IKBKB

IKK-epsilon = tested on: T3, IKK-epsilon
T3 construct: gene IKBKE

INSRR = tested on: INSRR
INSR = tested on: INSR
IRAK1 = tested on: IRAK1
IRAK3 = tested on: IRAK3
IRAK4 = tested on: IRAK4
ITK = tested on: ITK
[1] = tested on: JAK1(JH1domain-catalytic)
[2] = tested on: JAK1(JH2domain-pseudokinase)
[3] = tested on: JAK2(JH1domain-catalytic)
[4] = tested on: JAK3(JH1domain-catalytic)
JNK1 = tested on: T4, JNK1
T4 construct: gene MAPK8

JNK2 = tested on: T5, JNK2
T5 construct: gene MAPK9

JNK3 = tested on: T6, JNK3
T6 construct: gene MAPK10

KIT-autoinhibited = tested on: KIT-autoinhibited
KIT = tested on: KIT
LATS1 = tested on: LATS1
LATS2 = tested on: LATS2
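Note: KINOMEscan kinase panel screen.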

## CC(=O)N1CCN(c2ccc(Nc3nccc(-c4sc(C(C)C)nc4-c4cccc(NS(=O)(=O)c5cccc(Cl)c5)c4)n3)cn2)CC1 [GSK1660437]
IKK-alpha
  %Inh: 0%
IKK-beta
  %Inh: 0%
IKK-epsilon
  %Inh: 20%
INSRR
  %Inh: 25%
INSR
  %Inh: 8%
IRAK1
  %Inh: 0%
IRAK3
  %Inh: 0%
IRAK4
  %Inh: 0%
ITK
  %Inh: 20%
[1]
  %Inh: 0%
[2]
  %Inh: 0%
[3]
  %Inh: 40%
[4]
  %Inh: 82%
JNK1
  %Inh: 13%
JNK2
  %Inh: 16%
JNK3
  %Inh: 11%
KIT-autoinhibited
  %Inh: 0%
KIT
  %Inh: 96.1%
LATS1
  %Inh: 0%
LATS2
  %Inh: 0%

## COc1ccc(Nc2nccc(NCCNC(=O)c3cc4ccccc4s3)n2)cc1 [GSK1379896]
IKK-alpha
  %Inh: 0%
IKK-beta
  %Inh: 0%
IKK-epsilon
  %Inh: 0%
INSRR
  %Inh: 0%
INSR
  %Inh: 0%
IRAK1
  %Inh: 0%
IRAK3
  %Inh: 0%
IRAK4
  %Inh: 0%
ITK
  %Inh: 8%
[1]
  %Inh: 5%
[2]
  %Inh: 0%
[3]
  %Inh: 23%
[4]
  %Inh: 0%
JNK1
  %Inh: 6%
JNK2
  %Inh: 27%
JNK3
  %Inh: 6%
KIT-autoinhibited
  %Inh: 0%
KIT
  %Inh: 5%
LATS1
  %Inh: 0%
LATS2
  %Inh: 0%

## Nc1ncc(-c2ccc3nccc(-c4ccncc4)c3c2)cc1S(=O)(=O)N1CCOCC1 [GSK1627798]
IKK-alpha
  %Inh: 21%
IKK-beta
  %Inh: 9%
IKK-epsilon
  %Inh: 11%
INSRR
  %Inh: 15%
INSR
  %Inh: 35%
IRAK1
  %Inh: 31%
IRAK3
  %Inh: 73%
IRAK4
  %Inh: 16%
ITK
  %Inh: 11%
[1]
  %Inh: 3%
[2]
  %Inh: 0%
[3]
  %Inh: 0%
[4]
  %Inh: 0%
JNK1
  %Inh: 26%
JNK2
  %Inh: 19%
JNK3
  %Inh: 10%
KIT-autoinhibited
  %Inh: 0%
KIT
  %Inh: 16%
LATS1
  %Inh: 0%
LATS2
  %Inh: 0%

## Clc1ccc(-c2nn3ncccc3c2-c2ccnc(Nc3ccc4c(c3)OCCO4)n2)cc1 [GW829116]
IKK-alpha
  %Inh: 0%
IKK-beta
  %Inh: 0%
IKK-epsilon
  %Inh: 17%
INSRR
  %Inh: 0%
INSR
  %Inh: 0%
IRAK1
  %Inh: 0%
IRAK3
  %Inh: 0%
IRAK4
  %Inh: 0%
ITK
  %Inh: 0%
[1]
  %Inh: 0%
[2]
  %Inh: 17%
[3]
  %Inh: 2%
[4]
  %Inh: 0%
JNK1
  %Inh: 99.2%
JNK2
  %Inh: 99.9%
JNK3
  %Inh: 100%
KIT-autoinhibited
  %Inh: 36%
KIT
  %Inh: 99.9%
LATS1
  %Inh: 0%
LATS2
  %Inh: 0%

## COc1ccc(Nc2nccc(N3CCC(NC(=O)Nc4cccc(OC)c4)C3)n2)cc1 (centres unmarked) [GSK1379742]
IKK-alpha
  %Inh: 24%
IKK-beta
  %Inh: 19%
IKK-epsilon
  %Inh: 0%
INSRR
  %Inh: 0%
INSR
  %Inh: 0%
IRAK1
  %Inh: 0%
IRAK3
  %Inh: 15%
IRAK4
  %Inh: 6%
ITK
  %Inh: 11%
[1]
  %Inh: 12%
[2]
  %Inh: 0%
[3]
  %Inh: 26%
[4]
  %Inh: 0%
JNK1
  %Inh: 14%
JNK2
  %Inh: 13%
JNK3
  %Inh: 0%
KIT-autoinhibited
  %Inh: 31%
KIT
  %Inh: 49%
LATS1
  %Inh: 0%
LATS2
  %Inh: 0%

## Cl.c1ccc(-c2ccc3c(Nc4ccc5[nH]ccc5c4)ccnc3c2)nc1 [GW440138]
IKK-alpha
  %Inh: 17%
IKK-beta
  %Inh: 8%
IKK-epsilon
  %Inh: 19%
INSRR
  %Inh: 0%
INSR
  %Inh: 0%
IRAK1
  %Inh: 28%
IRAK3
  %Inh: 0%
IRAK4
  %Inh: 3%
ITK
  %Inh: 0%
[1]
  %Inh: 12%
[2]
  %Inh: 0%
[3]
  %Inh: 24%
[4]
  %Inh: 0%
JNK1
  %Inh: 0%
JNK2
  %Inh: 7%
JNK3
  %Inh: 2%
KIT-autoinhibited
  %Inh: 1%
KIT
  %Inh: 100%
LATS1
  %Inh: 0%
LATS2
  %Inh: 17%

## Oc1cc(Nc2ccnc3cc(I)ccc23)ccc1F [GW552771]
IKK-alpha
  %Inh: 31%
IKK-beta
  %Inh: 19%
IKK-epsilon
  %Inh: 0%
INSRR
  %Inh: 0%
INSR
  %Inh: 0%
IRAK1
  %Inh: 50%
IRAK3
  %Inh: 25%
IRAK4
  %Inh: 11%
ITK
  %Inh: 0%
[1]
  %Inh: 4%
[2]
  %Inh: 0%
[3]
  %Inh: 7%
[4]
  %Inh: 0%
JNK1
  %Inh: 32%
JNK2
  %Inh: 43%
JNK3
  %Inh: 28%
KIT-autoinhibited
  %Inh: 0%
KIT
  %Inh: 70%
LATS1
  %Inh: 0%
LATS2
  %Inh: 0%

## CN(c1ccc(NC(=O)Nc2cc(C(F)(F)F)ccc2F)cc1)c1ccnc(Nc2ccc(S(N)(=O)=O)cc2)n1 [GW809893]
IKK-alpha
  %Inh: 82%
IKK-beta
  %Inh: 44%
IKK-epsilon
  %Inh: 7%
INSRR
  %Inh: 13%
INSR
  %Inh: 15%
IRAK1
  %Inh: 49%
IRAK3
  %Inh: 51%
IRAK4
  %Inh: 6%
ITK
  %Inh: 59%
[1]
  %Inh: 95.3%
[2]
  %Inh: 16%
[3]
  %Inh: 94.7%
[4]
  %Inh: 51%
JNK1
  %Inh: 8%
JNK2
  %Inh: 51%
JNK3
  %Inh: 0%
KIT-autoinhibited
  %Inh: 16%
KIT
  %Inh: 99.5%
LATS1
  %Inh: 0%
LATS2
  %Inh: 0%

## Cc1ccc(S(=O)(=O)Nc2ccc(Nc3nccc(Nc4cccc5[nH]ncc45)n3)cc2)cc1 [GSK581271]
IKK-alpha
  %Inh: 10%
IKK-beta
  %Inh: 3%
IKK-epsilon
  %Inh: 0%
INSRR
  %Inh: 0%
INSR
  %Inh: 0%
IRAK1
  %Inh: 29%
IRAK3
  %Inh: 62%
IRAK4
  %Inh: 43%
ITK
  %Inh: 29%
[1]
  %Inh: 44%
[2]
  %Inh: 16%
[3]
  %Inh: 68%
[4]
  %Inh: 3%
JNK1
  %Inh: 44%
JNK2
  %Inh: 27%
JNK3
  %Inh: 29%
KIT-autoinhibited
  %Inh: 0%
KIT
  %Inh: 85%
LATS1
  %Inh: 0%
LATS2
  %Inh: 0%

## CCS(=O)(=O)c1ccc(OC)c(Nc2nccc(-c3c(-c4cccc(NC(=O)c5c(F)cccc5F)c4)nn4ncccc34)n2)c1 [GSK326180]
IKK-alpha
  %Inh: 27%
IKK-beta
  %Inh: 27%
IKK-epsilon
  %Inh: 13%
INSRR
  %Inh: 21%
INSR
  %Inh: 45%
IRAK1
  %Inh: 28%
IRAK3
  %Inh: 1%
IRAK4
  %Inh: 29%
ITK
  %Inh: 5%
[1]
  %Inh: 20%
[2]
  %Inh: 0%
[3]
  %Inh: 0%
[4]
  %Inh: 0%
JNK1
  %Inh: 32%
JNK2
  %Inh: 68%
JNK3
  %Inh: 46%
KIT-autoinhibited
  %Inh: 0%
KIT
  %Inh: 32%
LATS1
  %Inh: 0%
LATS2
  %Inh: 2%
